Results as given in the supplement of paper PMC10338343.
± gives the standard deviation.

What follows are sequences tested on EfPiwi piRISC loaded with L1MC piRNA (26 nt) (assay: pre-steady-state target cleavage rate (min^-1); auxiliary factor: 500 nM Ephydatia muelleri Gtsf1; guide: L1MC piRNA 5'p-UAACUAAAUACUAUGCAAGCUGUAGG; MIWI and MILI are mouse PIWI proteins and EfPiwi is from a freshwater sponge; tags in brackets are library labels; higher = faster piRNA-guided slicing of the target).
Summary of the method: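 Using HEPES–potassium acetate buffer at 33 °C, 1 nM active affinity-purified piRISC with a single synthetic guide was mixed with 0.1 nM transcribed, DNA-blocked target RNA library for 0–8 or 0–960 min, with or without 500 nM GTSF1 partner protein. Uncleaved targets were sequenced and normalised to depth and to weakly complementary targets, and three trials were pooled with k3 capped at 0.0001 min^-1. A burst-and-steady-state fit gave the pre-steady-state cleavage rate.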

Q: UCCUGGAUGAGCUAGCAUAGUAUUUUGUUA was tested. Which “pre-steady-state target cleavage rate” value did it give?
A: 0.00327 ± 0.003

Q: How did the “pre-steady-state target cleavage rate” value turn out when UCCUGCUACAGGUUGCAUAGUAUUUAGAAA was run?
A: 0.00261 ± 0.0014

Q: Which “pre-steady-state target cleavage rate” value does the source give for UCCUGCUACAGCAUGCAUAGAAUUUAGUUA here?
A: 0.00243 ± 0.002

Q: How did the “pre-steady-state target cleavage rate” value turn out when UCCUGGAACACGUUGCAUAGUAUUUAGUAA was run?
A: 0.00365 ± 0.0034

Q: For UCCUGCUACAUGCUUGCAUAGUAUUUAGUUA, which “pre-steady-state target cleavage rate” value is on record?
A: 0.00438 ± 0.002

Q: UCCUGGAUGACCUAGCAUAGUAUUUAGUUA was tested. Which “pre-steady-state target cleavage rate” value did it give?
A: 0.0121 ± 0.0072

Q: How did the “pre-steady-state target cleavage rate” value turn out when UCCUGGUAGAGCUUGCAUAGUAUUUAGAAA was run?
A: 0.00392 ± 0.0022

Q: UCCUGGAACAGCUUGCAUAGUAUUUACAUA was tested. Which “pre-steady-state target cleavage rate” value did it give?
A: 0.00316 ± 0.0025

Q: Which “pre-steady-state target cleavage rate” value does the source give for UCCUGGAUCAGCUUGCAUAGUUUUUAGAUA here?
A: 0.00428 ± 0.0026

Q: For UCCUGGAACAGCUUGCAUAGUAAAAAGUUA, which “pre-steady-state target cleavage rate” value is on record?
A: 0.00324 ± 0.0027

Q: Which “pre-steady-state target cleavage rate” value does the source give for UCCUGGAUGAGCUUGCAUAGUAUUAAGAUA here?
A: 0.00505 ± 0.003

Q: How did the “pre-steady-state target cleavage rate” value turn out when UCCUGGAUCAGCUUGCAUAGUAUAUAGAUA was run?
A: 0.00301 ± 0.0023

Q: Which “pre-steady-state target cleavage rate” value does the source give for UCCUGCAACAGCUUGCAUAGUAUUUUCAAA here?
A: 0.00269 ± 0.0017

Q: UCCUGCUACAGCUUGCAUAGUAUUAUGUUA was tested. Which “pre-steady-state target cleavage rate” value did it give?
A: 0.00406 ± 0.002

Q: With UCCUGGUACAGCUUGCAUAGUAAAUAGUUA as the sequence, how does the “pre-steady-state target cleavage rate” value read?
A: 0.00642 ± 0.0025

Q: How did the “pre-steady-state target cleavage rate” value turn out when UCCUGCUACAGCUUGCAGUAGUAUUUAGUUA was run?
A: 0.0051 ± 0.0024

Q: For UCCUGCAACAGCUUGCAUAGAAUUUAGUUA, which “pre-steady-state target cleavage rate” value is on record?
A: 0.00434 ± 0.0021

Q: How did the “pre-steady-state target cleavage rate” value turn out when UCCUGGAUGUCGAACCAUAGUAUUUAGUCA was run?
A: < 0.0001

Q: For UCCUGGAACAGCUUGCAUAGUAAUUAGUAA, which “pre-steady-state target cleavage rate” value is on record?
A: 0.00418 ± 0.0019

Q: Which “pre-steady-state target cleavage rate” value does the source give for UCCUGGUACUCCUUGCAUAGUAUUUAGAAA here?
A: 0.00304 ± 0.0022

Q: With UCCUCCUACAGCUUGCAUAGUAUUAAGAAA as the sequence, how does the “pre-steady-state target cleavage rate” value read?
A: 0.0051 ± 0.0031

Q: Which “pre-steady-state target cleavage rate” value does the source give for UCCUGCUACAGCUUGCAUACUAUUUACUUA here?
A: 0.00325 ± 0.0023

Q: How did the “pre-steady-state target cleavage rate” value turn out when UCCUGGUACUGCUUGCAUAGUAUUUUCAAA was run?
A: 0.00285 ± 0.0022

Q: UCCUCCUACAGCUAGCAUAGUAUUUACUUA was tested. Which “pre-steady-state target cleavage rate” value did it give?
A: 0.00296 ± 0.0027

Q: For UCCUCCUACACCUUGCAUAGUUUUUAGUUA, which “pre-steady-state target cleavage rate” value is on record?
A: 0.00443 ± 0.002

Q: Which “pre-steady-state target cleavage rate” value does the source give for UCCUGGAACAGCUUGCAUAGAAUUUAGUAA here?
A: 0.00292 ± 0.002

Q: How did the “pre-steady-state target cleavage rate” value turn out when UCCUGGAUGUCCUUGCAUAGUAUUUAGUCA was run?
A: 0.00415 ± 0.004

Q: UCCUGGAACAGCUUGCAAUAGUAUUUAGUUA was tested. Which “pre-steady-state target cleavage rate” value did it give?
A: 0.0183 ± 0.0054

Q: How did the “pre-steady-state target cleavage rate” value turn out when UCCUGGAACAGCUUGCUAUAGUAUUUAGUUA was run?
A: 0.00682 ± 0.0023

Q: How did the “pre-steady-state target cleavage rate” value turn out when UCCUCCUACACCUUGCAUACUAUUUAGUUA was run?
A: 0.00578 ± 0.0029

Q: With UCCUGGAACAGGAUGCAUAGUAUUUACAAA as the sequence, how does the “pre-steady-state target cleavage rate” value read?
A: 0.00226 ± 0.0018

Q: How did the “pre-steady-state target cleavage rate” value turn out when UCCUGGUUCAGCUUGCAUAGUAUUUAGAAA was run?
A: 0.00471 ± 0.003

Q: For UCCUGGAACAGCUUGCAUACUAUUAAGUUA, which “pre-steady-state target cleavage rate” value is on record?
A: 0.00246 ± 0.0024

Q: With UCCUGGUACAGGUUGCAUAGUAUUUAGAUA as the sequence, how does the “pre-steady-state target cleavage rate” value read?
A: 0.00271 ± 0.0024

Q: For UCCUCCAACAGCUUGCAUAGUAUUUUCAAA, which “pre-steady-state target cleavage rate” value is on record?
A: 0.00396 ± 0.0027

Q: Which “pre-steady-state target cleavage rate” value does the source give for UCCUGGAUGAGCUUGCAUAGUAUAAAGUUA here?
A: 0.00848 ± 0.0042

Q: For UCCUCCUACAGCUUGGAUAGUAUUUAGAAA, which “pre-steady-state target cleavage rate” value is on record?
A: 0.00325 ± 0.0015

Q: How did the “pre-steady-state target cleavage rate” value turn out when UCCUGCUACAGCUUGCACUAGUAUUUAGUUA was run?
A: 0.00557 ± 0.0023

Q: How did the “pre-steady-state target cleavage rate” value turn out when UCCUGGAACAGGAUGCAUAGUAUUUAGAAA was run?
A: 0.00257 ± 0.0016

Q: UCCUCCUACAGCUUGCUUAGUAUUUAGAAA was tested. Which “pre-steady-state target cleavage rate” value did it give?
A: 0.00569 ± 0.0027
